Experimental data: PubChem BioAssay (NCI)
Compounds without any hit were thinned out: in the full panel of roughly 83,000, 20% have a hit.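 Step 1: grow cells in 96-well plates. Step 2: add test compound at a single concentration. Step 3: incubate 48 h. Step 4: record percent growth.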 Active and inactive are the calls of the source. The calls were made as follows: active = growth percent below 10; inactive = the rest.

Legend:
Experiment in all cases: NCI-60 one-dose screen, 48 h (100 = growth as untreated, 0 = no growth, -100 = all killed)
Conditions in all cases: 10 µM unless noted
SK-MEL-2 melanoma = system: SK-MEL-2 melanoma
EKVX NSCLC = system: EKVX NSCLC
SN12C renal = system: SN12C renal
UO-31 renal = system: UO-31 renal
TK-10 renal = system: TK-10 renal
ACHN renal = system: ACHN renal
CAKI-1 renal = system: CAKI-1 renal
A498 renal = system: A498 renal
CCRF-CEM leukemia = system: CCRF-CEM leukemia
MOLT-4 leukemia = system: MOLT-4 leukemia

Measured: growth

COc1ccc(-c2nc3ccccn3c2/C=C/C(=O)c2cc(OC)c(OC)c(OC)c2)cc1
inactive: SK-MEL-2 melanoma 52.6% | EKVX NSCLC 90.4% | SN12C renal 54.8% | UO-31 renal 42.9% | TK-10 renal 73.6% | ACHN renal 43.1% | CAKI-1 renal 59.1% | A498 renal 55% | CCRF-CEM leukemia 41.7% | MOLT-4 leukemia 61.6%

C=CC(=O)Nc1cccc(C)c1Nc1cc(-c2cccnc2Cc2c(C)c(OC)cc(OC)c2C)ncn1
inactive: EKVX NSCLC 82.1% | SN12C renal 30.1% | UO-31 renal 51% | ACHN renal 29.7% | CAKI-1 renal 36.4%
active: SK-MEL-2 melanoma -29% | TK-10 renal -8.59% | A498 renal -4.92% | CCRF-CEM leukemia -0.444% | MOLT-4 leukemia -7.26%

CN(C)CCn1cc(-c2ccc3c(Nc4ccc(CC(=O)Nc5cccc(F)c5)cc4)ncnc3c2)cn1
inactive: SK-MEL-2 melanoma 37.2% [30 µM] | A498 renal 59.5% [30 µM]
active: EKVX NSCLC -34.7% [30 µM] | SN12C renal -91.4% [30 µM] | UO-31 renal -60% [30 µM] | TK-10 renal -58.5% [30 µM] | ACHN renal -51.7% [30 µM] | CAKI-1 renal -15.8% [30 µM] | CCRF-CEM leukemia -19.3% [30 µM] | MOLT-4 leukemia -30.6% [30 µM]

Cc1cc(NS(=O)(=O)c2ccccc2)c(OS(=O)(=O)c2ccccc2)cc1C
inactive: SK-MEL-2 melanoma 118% | EKVX NSCLC 104% | SN12C renal 94% | UO-31 renal 73.6% | TK-10 renal 119% | ACHN renal 104% | CAKI-1 renal 109% | A498 renal 89.2% | CCRF-CEM leukemia 97.5% | MOLT-4 leukemia 88.5%

CCCCCCCC/C=C\CCCCCCCC(=O)Oc1cccc2cccnc12
inactive: SK-MEL-2 melanoma 140% | EKVX NSCLC 95.1% | SN12C renal 88.9% | UO-31 renal 88.3% | TK-10 renal 120% | ACHN renal 103% | A498 renal 121% | CCRF-CEM leukemia 96.3% | MOLT-4 leukemia 80.3%
active: CAKI-1 renal -0.06%

Cc1c2c(cn1Cc1ccccc1)CCc1cn[nH]c1-2
inactive: SK-MEL-2 melanoma 96.4% | EKVX NSCLC 99.1% | SN12C renal 98.3% | UO-31 renal 75.2% | TK-10 renal 118% | ACHN renal 99.6% | CAKI-1 renal 84.1% | A498 renal 108% | CCRF-CEM leukemia 77% | MOLT-4 leukemia 85.1%

C[C@]12CCC(=O)C[C@H]1CC[C@@H]1[C@@H]2CC[C@@]2(C)[C@H]1CC[C@]2(O)C(=O)CO
inactive: SK-MEL-2 melanoma 106% | EKVX NSCLC 107% | SN12C renal 101% | UO-31 renal 91.6% | TK-10 renal 131% | ACHN renal 96.7% | CAKI-1 renal 106% | A498 renal 97.1% | CCRF-CEM leukemia 105% | MOLT-4 leukemia 107%

CC(C)OCCCNCC(=O)Nc1ccc(S(=O)(=O)c2ccc(NC(=O)CNCCCOC(C)C)cc2)cc1
inactive: SK-MEL-2 melanoma 115% | EKVX NSCLC 101% | SN12C renal 90.8% | UO-31 renal 90.8% | TK-10 renal 93.9% | ACHN renal 100% | CAKI-1 renal 94.4% | A498 renal 89.5% | CCRF-CEM leukemia 85.1% | MOLT-4 leukemia 78.1%

O=C(CCc1nc(-c2cccc(Cl)c2)no1)Nc1ccccn1
inactive: SK-MEL-2 melanoma 105% | EKVX NSCLC 92.6% | SN12C renal 94.9% | UO-31 renal 88.1% | TK-10 renal 111% | ACHN renal 101% | CAKI-1 renal 89.4% | A498 renal 92.5% | CCRF-CEM leukemia 95% | MOLT-4 leukemia 96.8%

CCCCOc1nc2ccc(Cl)cc2cc1/C=C/C(=O)/C=C1/CC(c2cc3cc(Cl)ccc3nc2OCCCC)Nc2ccccc2N1 (stereo not given)
inactive: SK-MEL-2 melanoma 102% | EKVX NSCLC 78.6% | SN12C renal 91.8% | UO-31 renal 77.4% | TK-10 renal 113% | ACHN renal 92.7% | CAKI-1 renal 81.9% | A498 renal 102% | CCRF-CEM leukemia 101% | MOLT-4 leukemia 100%

CC(C)OC(=O)OCOP(=O)(OCOC(=O)OC(C)C)C1CCCN(O)C1=O (stereo not given)
inactive: SK-MEL-2 melanoma 28.5% | EKVX NSCLC 47.8% | ACHN renal 26.9% | CAKI-1 renal 25.1% | CCRF-CEM leukemia 10% | MOLT-4 leukemia 22.5%
active: SN12C renal 5.75% | UO-31 renal 9.98% | TK-10 renal 2.39% | A498 renal 1.16%

CC1(C)C(=O)/C(=C\c2cccnc2)C[C@]2(C)[C@H]3CC=C4[C@@H]5C[C@@](C)(C(=O)O)CC[C@]5(C)CC[C@@]4(C)[C@]3(C)CC[C@@H]12
inactive: SK-MEL-2 melanoma 96.8% | EKVX NSCLC 95.8% | SN12C renal 94.2% | UO-31 renal 84.2% | TK-10 renal 101% | ACHN renal 95.8% | CAKI-1 renal 86.9% | A498 renal 100% | CCRF-CEM leukemia 81.8% | MOLT-4 leukemia 87.2%

COc1ccc(/C=N/NC(=O)Cn2c(-c3ccc(S(C)(=O)=O)cc3)nc3cc(Cl)ccc32)cc1
active: CCRF-CEM leukemia 1.56%
inactive: SK-MEL-2 melanoma 21.2% | EKVX NSCLC 25.3% | SN12C renal 27.3% | UO-31 renal 43.2% | TK-10 renal 36.8% | ACHN renal 30.3% | CAKI-1 renal 42% | A498 renal 21.4% | MOLT-4 leukemia 12.9%

CC(=O)c1sc(-c2ccccc2)cc1N
inactive: SK-MEL-2 melanoma 109% | EKVX NSCLC 44.4% | SN12C renal 96.1% | UO-31 renal 88.6% | TK-10 renal 101% | ACHN renal 104% | CAKI-1 renal 92.9% | A498 renal 84.4% | CCRF-CEM leukemia 96.6% | MOLT-4 leukemia 91.7%

COc1ccc(-n2nnc(C(=O)NCCc3c[nH]c4ccc(F)cc34)c2C)cc1
inactive: SK-MEL-2 melanoma 91.6% | EKVX NSCLC 102% | SN12C renal 103% | UO-31 renal 83.5% | TK-10 renal 96.2% | ACHN renal 102% | CAKI-1 renal 91.7% | A498 renal 100% | CCRF-CEM leukemia 87.9% | MOLT-4 leukemia 87.9%

CCN(CC)CCCNC(=O)c1ccc(N)cc1
inactive: SK-MEL-2 melanoma 99% | EKVX NSCLC 104% | SN12C renal 103% | UO-31 renal 78.8% | TK-10 renal 97.8% | ACHN renal 97.3% | CAKI-1 renal 107% | A498 renal 66.3% | MOLT-4 leukemia 85.3%
active: CCRF-CEM leukemia -34.9%

Cc1c(C(N)=O)sc2nc(C)n(/N=c3\scc(-c4ccccc4)n3Cc3ccccc3)c(=O)c12
inactive: SK-MEL-2 melanoma 10% | SN12C renal 47.7% | MOLT-4 leukemia 12.1%
active: EKVX NSCLC -6.97% | UO-31 renal 4.13% | TK-10 renal 2.89% | ACHN renal 7.27% | CAKI-1 renal -40.6% | A498 renal 0.708% | CCRF-CEM leukemia -12.2%

CCCCNC(=O)c1cc(NCc2cc(O)ccc2O)ccc1O
active: CCRF-CEM leukemia 8.3%
inactive: SK-MEL-2 melanoma 93.6% | EKVX NSCLC 95% | SN12C renal 89.7% | UO-31 renal 57% | TK-10 renal 101% | ACHN renal 89.4% | CAKI-1 renal 87.3% | A498 renal 88.9% | MOLT-4 leukemia 61.5%

CN1CCN(C(=O)[C@@]2(C)CC[C@]3(C)CC[C@]4(C)C(=CC[C@@H]5[C@@]6(C)C/C(=C/c7ccncc7)C(=O)C(C)(C)[C@@H]6CC[C@]54C)[C@@H]3C2)CC1
active: CCRF-CEM leukemia 6.69% | MOLT-4 leukemia 2.16%
inactive: SK-MEL-2 melanoma 85.1% | EKVX NSCLC 62.7% | SN12C renal 46.2% | UO-31 renal 44.3% | TK-10 renal 75.5% | ACHN renal 67.4% | CAKI-1 renal 46.3% | A498 renal 79.9%

COc1ccc(/C(C)=C(\c2ccc(Cl)cc2)c2ccc(OCCN3CCCCCC3)cc2)cc1F
inactive: SK-MEL-2 melanoma 74.5% | EKVX NSCLC 57.7% | SN12C renal 57.4% | UO-31 renal 32.4% | TK-10 renal 81.7% | ACHN renal 64.5% | CAKI-1 renal 22.6% | A498 renal 77.6% | CCRF-CEM leukemia 36.2% | MOLT-4 leukemia 26.6%

CSc1nc2sc3cc(Cl)ccc3n2c(=N)c1C#N
inactive: SK-MEL-2 melanoma 87.3% | EKVX NSCLC 81.9% | SN12C renal 89.5% | UO-31 renal 75.2% | TK-10 renal 83.8% | ACHN renal 78.9% | CAKI-1 renal 69.9% | A498 renal 98% | CCRF-CEM leukemia 88.6% | MOLT-4 leukemia 15.7%

CN1CCN(C(=O)[C@]23CCC(C)(C)C[C@@H]2C2=CC[C@@H]4[C@@]5(C)Cc6c([nH]c7ccccc67)C(C)(C)[C@@H]5CC[C@@]4(C)[C@]2(C)CC3)CC1
inactive: SK-MEL-2 melanoma 95.1% | EKVX NSCLC 77% | SN12C renal 88.1% | UO-31 renal 57.7% | TK-10 renal 92.4% | ACHN renal 86.9% | CAKI-1 renal 55.2% | A498 renal 96.5% | CCRF-CEM leukemia 71% | MOLT-4 leukemia 63%

COc1ccc(-c2nc3ncccn3c2/C=C/C(=O)c2cc(OC)c(OC)c(OC)c2)cc1
active: SK-MEL-2 melanoma 0.675% | EKVX NSCLC 1.1% | CAKI-1 renal -3.66% | A498 renal -20.5% | CCRF-CEM leukemia 1.32% | MOLT-4 leukemia 4.3%
inactive: SN12C renal 15.7% | UO-31 renal 17% | TK-10 renal 15.5% | ACHN renal 20.4%

COc1cc(/C=C/c2nc(Nc3ccc(S(=O)(=O)Nc4cc(C)on4)cc3)c3ccccc3n2)ccc1O
inactive: SK-MEL-2 melanoma 72% | EKVX NSCLC 73.3% | SN12C renal 60.7% | UO-31 renal 58% | TK-10 renal 93% | ACHN renal 83.6% | CAKI-1 renal 45% | A498 renal 95.2% | CCRF-CEM leukemia 55.9% | MOLT-4 leukemia 42.1%

C[N+](C)(C)CCOC(OCC[N+](C)(C)C)(c1ccccc1)c1ccccc1
inactive: SK-MEL-2 melanoma 99.4% | EKVX NSCLC 111% | SN12C renal 99.9% | UO-31 renal 89.1% | TK-10 renal 109% | ACHN renal 97.6% | CAKI-1 renal 101% | A498 renal 113% | CCRF-CEM leukemia 105% | MOLT-4 leukemia 102%

O=c1[nH]c(NCc2nnnn2-c2ccc(Br)cc2)nc2sc3c(c12)CCCC3
inactive: SK-MEL-2 melanoma 108% | EKVX NSCLC 96.3% | SN12C renal 97.6% | UO-31 renal 77.9% | TK-10 renal 98.1% | ACHN renal 98.9% | CAKI-1 renal 89.6% | A498 renal 84.6% | CCRF-CEM leukemia 90.8% | MOLT-4 leukemia 76.9%
